MARV entry inh: inhibitors of Marburg virus binding or cell entry | AID 540276 | actives 1.8% (n = 300,000) | Marburg virus pseudotyped entry inhibition, cell reporter | Potency, µM (top dose mostly 37.8 µM), hits mostly inhibitors; calls by dose curve; tested in HEK293 cells
HCMV antiviral: inhibitors of human cytomegalovirus; activity change, negative = inhibition, % at 57.5 µM; HFF cells, HCMV-luciferase reporter, 72 h; hits give low values; actives 4.5% (n = 410,000); in the data active means activity change below about -60%; inconclusive means no clear call, values can overlap the other calls; inactive means above about -39%
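After 16 h attachment at 37C, HFF cells received test compound and HCMV-luciferase (1 PFU/cell); reporter luminescence read 72 h later, data normalized against buffer-only and known inhibitor Salinomycin.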
Pf growth 96h: P. falciparum growth inhibition at 96 hours; P. falciparum luciferase reporter growth, 96 h; Potency, µM (top dose mostly 28.7 µM), hits mostly inhibitors; actives 6.9% (n = 320,000); AID 504834
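Infected RBCs, 2% Hct / 0.05% parasitemia final; luciferase-reporter P. falciparum; cpd 96 h, 37 C, 5% CO2; luciferase detection reagent; luminescence.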
LASV entry inh: Lassa virus entry inhibition; Lassa virus pseudotype entry inhibition, cell reporter; Potency, µM (top dose mostly 37.9 µM), most hits filed as inhibitors; actives 1.2% (n = 300,000); calls by dose curve; tested in HEK293 cells; further: nearly all actives have a fitted effect of over 50% in size
HCV inh: inhibitors of hepatitis C virus infection; Potency, µM (top dose mostly 41.8 µM), actives largely listed as inhibitors; Huh7.5.1 HCVcc-Cre infection, luciferase reporter, 44 h; actives 3.4% (n = 340,000)
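A cell-based infection assay in which seeded cells (1,000 per well) receive test compound after 4 h, are inoculated with HCVcc-Cre at approximately 0.5 moi, and are incubated 44 h before luminescence detection.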
Pf growth 48h: P. falciparum growth inhibition at 48 hours (one generation); P. falciparum luciferase growth in erythrocytes, 48 h; Potency, µM (top dose mostly 28.7 µM), usual class: inhibitors; actives 5.9% (n = 310,000)
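Cell-based growth assay: transgenic P. falciparum expressing firefly luciferase, cultured in red cells within RPMI 1640 containing 0.5% w/v Albumax, 24 mM bicarbonate and gentamycin. A drop in luciferase activity indicates inhibition.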
A number is an active result; - = inactive; ? = inconclusive; . = no result given; ! = repeats disagree. This is a sample that favours compounds with a hit; in the whole collection about 14% have one here. Unless noted, the call rests on the fitted dose curve; in most records, active means well fitted inhibition curve with a large enough effect; inconclusive means small, poorly fitted or top-dose-only effect, or another doubt; inactive means no such curve, though single readings can be large or run the other way.

SMILES	MARV entry inh	HCMV antiviral	Pf growth 96h	LASV entry inh	HCV inh	Pf growth 48h
COc1ccc(C(CNC(=O)c2oc3ccc(C)cc3c2C)N2CCCCC2)cc1 (stereo not drawn)	.	-	?	.	?	?
O=S(=O)(CCN1CCOCC1)c1ccc(Oc2ccc(S(=O)(=O)CCN3CCOCC3)cc2)cc1	?	-65.3	?	-	3.55µM	-
CCc1c(C)[nH]c2ccc(OC)cc2c1=S	-	-71	?	-	-	?
O=C(NCCCC1CCCC1)C1CCC(=O)N(Cc2cccc(C(F)(F)F)c2)C1 (stereo not drawn)	?	-	11.7µM	-	-	-
Nc1ccc(C(=O)NN2C(=O)[C@H](Cl)C2c2ccc(Cl)cc2)cc1 (stereo partly drawn)	8.9µM	-	.	11µM	10µM	.
CCCC1(C(=O)OC)NC(c2cc(OC)c(OC)c(OC)c2)C2C(=O)N(CC)C(=O)C21 (stereo not drawn)	-	-	-	-	-	-
C[C@H]1CN([C@@H](C)CO)C(=O)CCCn2nncc2CO[C@@H]1CN(C)Cc1ccccc1C(F)(F)F	.	-	.	.	.	.
N#Cc1ccccc1Cn1c(=O)n(-c2ccc(F)c(Cl)c2)c(=O)c2sccc21	-	-	.	?	.	.
Nc1c(-c2nc(-c3ccc4c(c3)OCO4)cs2)c2ccccn2c1C(=O)c1ccccc1	-	-	.	-	.	.
O=C(c1nc2ccccn2c1CN1CCC(Cc2ccccc2)CC1)N1CCCC1	?	-	-	-	-	10µM
Cc1ccc(C)c(S(=O)(=O)N2CCN(C(=O)Cc3ccc(S(=O)(=O)N4CCOCC4)s3)CC2)c1	-	-	?	-	?	?
Cc1c(N=C2N=C(NC(=O)c3cccs3)c3ccccc32)c(=O)n(-c2ccccc2)n1C	?	-	-	?	10µM	-
Cc1ccc(C(=O)NN(CCC(=O)NC(C)(C)C)C2=NS(=O)(=O)c3ccccc32)cc1	-	?	5.9µM	-	-	-
CCc1cccc2c(C(=O)CN3C(=O)C(=O)N(C4CCCC4)C3=O)c[nH]c12	-	-	-	-	-	-
c1ccc(-n2ncc3c(NCc4cccnc4)ncnc32)cc1	-	-	-	-	?	-
COc1ccc(/C=C2\Sc3ccc(C(=O)NCc4cccnc4)cc3N(C)C2=O)cc1OC	?	-	-	?	8.9µM	?
Cc1nn(Cc2ccc(Cl)cc2)c(C)c1NC(=O)c1cc(C(C)C)on1	?	?	-	-	11µM	-
Cc1ccc(-n2c(C)cc(/C=c3/sc4nc5ccccc5n4c3=O)c2C)cc1	0.28µM	.	-	?	-	-
Cc1cccc(-n2ncc3c2CCCC3NC(=O)CN2CCCC2=O)c1C (stereo not drawn)	?	-	-	?	-	-
CCn1c(/C=C/c2c[nH]c3ccccc23)nc2ccccc2c1=O	-	-	-	.	-	-
O=C(CSc1nccn1Cc1ccccc1)NCc1ccccc1Cl	.	-	.	-	.	.
Cc1ccc(NC(=O)Cn2c(=O)n(CCc3ccccc3)c(=O)c3c4c(sc32)CCCC4)c(C)c1	?	-	.	-	.	.
CCSc1nnc(-c2ccc(Cl)cc2)c2ccccc12	-	?	0.093µM	-	-	?
O=C(Cn1c(=O)n(Cc2nc(-c3ccccc3)no2)c(=O)c2cc3c(cc21)OCO3)Nc1cccc(C(F)(F)F)c1	.	-	.	-	.	.
CCOC(=O)c1cc2c(=O)n3cccc(C)c3nc2n(Cc2ccco2)c1=NC(=O)c1ccc(C)cc1	-	.	.	-	-	.
SMILES	MARV entry inh	HCMV antiviral	Pf growth 96h	LASV entry inh	HCV inh	Pf growth 48h
O=S(=O)(CCN1CCOCC1)c1ccc(Cl)cc1	-	-	.	-	-	.
Cc1cc(C(=O)NNC(=O)Nc2ccc(Cl)cc2)no1	-	-	-	-	-	-
O=C(COc1ccccc1F)Nc1ccc2nc(SCc3ccccc3)sc2c1	?	-	.	-	.	.
COc1cc(/C=N/NC(=O)C(Cc2c[nH]c3ccccc23)NC(=O)OCC(C)C)cc([N+](=O)[O-])c1OCc1ccccc1 (stereo not drawn)	.	-	?	.	-	?
Cc1ccc(C)c(S(=O)(=O)N2CCCCC2CCNC(=O)C(=O)NCc2ccccc2)c1 (stereo not drawn)	?	-	?	-	22.4µM	?
O=C(NCC1CCN(C(=O)c2cccc([N+](=O)[O-])c2)CC1)c1cccc([N+](=O)[O-])c1	-	-	-	-	-	-
CCCCC(=O)Nc1cc(C)c(NC(=O)c2cccs2)cn1	-	-	-	-	-	-
Nc1nc(Cl)nc2c1ncn2[C@@H]1O[C@H](COP(=O)(O)OP(=O)(O)OP(=O)(O)O)[C@@H](O)[C@H]1O	-	.	.	-	.	.
Cc1cc(C)cc(NC(=O)C(Sc2ncnc3ccccc23)c2ccccc2)c1 (stereo not drawn)	-	-	3.3µM	-	-	12µM
O=C(OCc1cc(=O)n2nc(C3CCCCC3)sc2n1)c1ccc(F)cc1	.	-	.	-	.	.
CCOC(=O)C1(C)CCN1C(=O)c1ccc(C)cc1 (stereo not drawn)	.	-	.	.	.	.
O=C(NCc1ccccc1F)C(=O)NCC(c1ccc2c(c1)OCO2)N1CCOCC1 (stereo not drawn)	.	-	.	-	.	.
Cc1nn(C)c(C)c1NC(=O)COc1ccc(Cl)cc1Br	?	-93	?	?	?	-
CC(C)(CC(=O)N1CCN(c2ccc(Cl)cc2)CC1)CC1=NS(=O)(=O)c2ccccc2N1	?	?	-	11.2µM	?	9.28µM
C[C@@H]1CN([C@@H](C)CO)C(=O)CCCn2nncc2CO[C@H]1CN(C)Cc1ccc2c(c1)OCCO2	.	-	.	.	.	.
N=c1c(C(=O)NCCc2ccccc2)cc2c(=O)n3ccccc3nc2n1Cc1ccco1	?	?	-	?	?	2.3µM
Cc1cccc(Nc2nc(N)nc(CN3CCC(C(N)=O)CC3)n2)c1C	-	-	.	-	-	-
CCCCN(C)CCNC(=O)c1cc2c(=O)n(C)c3ccccc3c2n1C	-	-	.	-	.	.
COc1ccc(CCn2c(=N)c(C(=O)NCc3ccco3)cc3c(=O)n4ccccc4nc32)cc1	21µM	?	?	-	.	2.9µM
COc1cccc2c(Cl)c(CC=C(Cl)Cl)c(C)nc12	-	-	-	-	?	?
Fc1ccc(-c2ncn(C3CCNCC3)c2-c2ccnc(Oc3ccc(F)c(F)c3)n2)cc1	.	.	.	22µM	.	.
Cc1nnc2ccc(-c3cccc(NS(=O)(=O)c4ccccc4Cl)c3)nn12	?	-	?	-	-	12µM
CCOC(=O)c1cn(CC)c2cc(Cl)c([N+](=O)[O-])cc2c1=O	-	-	?	-	-	13µM
